Results filed as inconclusive are left out. Unmarked numbers belong to inactive results. Activity calls are given as the source filed them. Calls come from the whole dose curve; as a rule, active = well fitted curve in the direction sought with a large enough effect; inconclusive = small, poorly fitted or top-dose-only effect, or another doubt; inactive = no such curve, though single readings can be large; an effect the other way counts as inactive or inconclusive.
Assay: qHTS of pediatric cancer cell lines to identify multiple opportunities for drug repurposing: Primary screen for DAOY cells (AID 1347090); note: nearly all actives have a fitted effect of over 55% in size;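 for activity change, negative = cytotoxic: plate controls were DMSO for no effect and bortezomib for full effect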
Details: DAOY medulloblastoma viability, CellTiter-Glo luminescence, 48 h; series mostly up to 46 µM
In short: (§1)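 Eight- or eleven-point concentration series, 48 h treatment at 37 degrees C in growth media; readout CellTiter-Glo luminescence. Potency and efficacy were taken from the concentration-response curves.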
Potency is the fitted concentration of half-maximal effect.

For `Cc1ccccc1C(=O)Nc1ccc(C(=O)N2CCCC(O)c3cc(Cl)ccc32)c(C)c1` (configuration not stated), which Potency is on record?
The Potency was “inactive”.

With `CCc1cnn2c(NCc3ccc[n+]([O-])c3)cc(N3CCCC[C@@H]3CCO)nc12` as the compound, how does the Potency read?
The Potency was 37.2 nM (active).

With `CC(C)C[C@H](NC(=O)CNC(=O)c1cc(Cl)ccc1Cl)B1OC(=O)CC(CC(=O)O)(C(=O)O)O1` (some centres not stated) as the compound, how does the Potency read?
The Potency was 148 nM (active).

For `COC(=O)[C@@H]1[C@H]2C[C@@H]3c4[nH]c5ccccc5c4CCN3C[C@@H]2CC[C@@H]1O`, which Potency is on record?
The Potency was “inactive”.

Which Potency does the source give for `C[C@@H](Cc1cc2c(c(C(N)=O)c1)N(CCCO)CC2)NCCOc1ccccc1OCC(F)(F)F` here?
Its Potency is “inactive”.

With `CC(=O)C1=C(O)C=C2Oc3c(C(C)=O)c(O)c(C)c(O)c3C2(C)C1=O` (configuration not stated) as the compound, how does the Potency read?
Its Potency is “inactive”.

With `N#CC(=C(O)c1ccc(Cl)cc1Cl)c1nc2cc(Cl)ccc2c(=O)[nH]1` as the compound, how does the Potency read?
The Potency was “inactive”.

For `CC(=O)NCC(=O)N1[C@H]2CC[C@H]1c1cc(Nc3ncc(C(F)(F)F)c(NC4CCC4)n3)ccc12`, which Potency is on record?
The Potency was 18700 nM (active).

Which Potency does the source give for `Nc1ccn(C2CO[C@H](CO)O2)c(=O)n1` (some centres not stated) here?
Its Potency is “inactive”.

With `NC(=O)c1ncn([C@@H]2O[C@H](CO)[C@@H](O)[C@@H]2O)c1N` as the compound, how does the Potency read?
Its Potency is “inactive”.

For `Cc1cc(O)c2c(c1)C(=O)c1cccc(O)c1C2=O`, which Potency is on record?
The Potency was “inactive”.

Which Potency does the source give for `COC(=O)[C@H](CCCN=C(N)N)NS(=O)(=O)c1ccc(C)cc1` here?
The Potency was “inactive”.

With `COC[C@H](NC(=O)c1cnc(C)s1)C(=O)N[C@@H](COC)C(=O)N[C@@H](Cc1ccccc1)C(=O)[C@@]1(C)CO1` as the compound, how does the Potency read?
Its Potency is 296 nM (active).

Assay: qHTS of pediatric cancer cell lines to identify multiple opportunities for drug repurposing: Primary screen for SJ-GBM2 cells (AID 1347091);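 for activity change, negative = cytotoxic: plate controls were DMSO neutral control for no effect and bortezomib for full effect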
Details: SJ-GBM2 viability, CellTiter-Glo luminescence, 48 h; series mostly up to 46 µM
In short: as §1

Which Potency does the source give for `NC(=O)Nc1sc(-c2ccc(F)cc2)cc1C(N)=O` here?
The Potency was 372 nM (active).

For `CC(C)(N)c1ccc(-c2nc3ccccc3nc2-c2ccccc2)cc1`, which Potency is on record?
Its Potency is 23500 nM (active).

Which Potency does the source give for `C=C(C)[C@@H]1CC[C@]2(C(=O)O)CC[C@]3(C)[C@H](CC[C@@H]4[C@@]5(C)CC[C@H](O)C(C)(C)[C@@H]5CC[C@]43C)[C@@H]12` here?
The Potency was 18700 nM (active).

With `C=C1C(=O)O[C@H]2[C@@H]1CCC(C)=CCC[C@@]1(C)O[C@@H]21` as the compound, how does the Potency read?
The Potency was 8330 nM (active).

Which Potency does the source give for `C=Cc1c(C)c2cc3nc(cc4[nH]c(cc5nc(cc1[nH]2)C(C)=C5CCC(=O)O)c(CCC(=O)OC)c4C)[C@@]1(C)C3=CC=C(C(=O)OC)[C@H]1C(=O)OC` here?
The Potency was 590 nM (active).

With `Cc1ccc([N+](=O)[O-])cc1S(=O)(=O)N(C)N=Cc1cnc2ccc(Br)cn12` as the compound, how does the Potency read?
Its Potency is 118 nM (active).

Which Potency does the source give for `CCc1nc(-c2cccc(C)c2)c(-c2ccnc(NC(=O)c3ccccc3)c2)s1` here?
Its Potency is 18700 nM (active).

With `CCCc1nc(C(C)(C)O)c(C(=O)O)n1Cc1ccc(-c2ccccc2-c2nn[nH]n2)cc1` as the compound, how does the Potency read?
Its Potency is “inactive”.

For `CC(C)N(CC[C@H](c1ccccc1)c1cc(CO)ccc1O)C(C)C`, which Potency is on record?
Its Potency is “inactive”.

With `CC(C)N1[N]C(=C2C=c3cc(O)ccc3=N2)c2c(N)ncnc21` as the compound, how does the Potency read?
The Potency was 93.5 nM (active).

Which Potency does the source give for `CC(C)(O)CC[C@@H](O)[C@](C)(O)[C@H]1CC[C@@]2(O)C3=CC(=O)[C@@H]4C[C@@H](O)[C@@H](O)C[C@]4(C)[C@@H]3CC[C@]12C` here?
Its Potency is “inactive”.

With `CN[C@H]1[C@@H](O)[C@@H]2O[C@@H]3O[C@H](C)CC(=O)[C@]3(O)O[C@@H]2[C@@H](NC)[C@H]1O` as the compound, how does the Potency read?
The Potency was 590 nM (active).

For `C[C@H](CCC(=O)O)[C@H]1CCC2C3C[C@H](O)[C@@H]4C[C@H](O)CC[C@]4(C)C3CC[C@@]21C` (some centres not stated), which Potency is on record?
Its Potency is “inactive”.

For `O=C1c2cccc(O)c2C(=O)c2c(O)cc(CO)cc21`, which Potency is on record?
Its Potency is “inactive”.

With `C[C@]12CC[C@@H]3c4ccc(O)cc4CC[C@H]3[C@H]1CC[C@H]2O` as the compound, how does the Potency read?
The Potency was 16600 nM (active).

With `Cc1ccccc1C(=O)Nc1ccc(C(=O)N2CCCC(O)c3cc(Cl)ccc32)c(C)c1` (configuration not stated) as the compound, how does the Potency read?
Its Potency is “inactive”.

For `COc1ccc(CCC(=O)c2c(O)cc(O[C@@H]3O[C@H](CO)[C@@H](O)[C@H](O)[C@@H]3O[C@@H]3O[C@@H](C)[C@H](O)[C@@H](O)[C@@H]3O)cc2O)cc1O`, which Potency is on record?
The Potency was “inactive”.

Which Potency does the source give for `CCc1cnn2c(NCc3ccc[n+]([O-])c3)cc(N3CCCC[C@@H]3CCO)nc12` here?
Its Potency is 23.5 nM (active).

For `CC(C)C[C@H](NC(=O)CNC(=O)c1cc(Cl)ccc1Cl)B1OC(=O)CC(CC(=O)O)(C(=O)O)O1` (some centres not stated), which Potency is on record?
Its Potency is 148 nM (active).

With `COc1cccc2c1C(=O)c1c(O)c3c(c(O)c1C2=O)C[C@@](O)(C(=O)CO)C[C@@H]3O[C@H]1C[C@H](N)[C@H](OC2CCCCO2)[C@H](C)O1` (some centres not stated) as the compound, how does the Potency read?
The Potency was 1180 nM (active).

With `COC(=O)[C@@H]1[C@H]2C[C@@H]3c4[nH]c5ccccc5c4CCN3C[C@@H]2CC[C@@H]1O` as the compound, how does the Potency read?
Its Potency is “inactive”.

Which Potency does the source give for `CNC(=O)c1cccc(-c2ccc3c(N4CCOC[C@H]4C)nc(N4CCOC[C@H]4C)nc3n2)c1` here?
Its Potency is 105 nM (active).

Which Potency does the source give for `C[C@@H](Cc1cc2c(c(C(N)=O)c1)N(CCCO)CC2)NCCOc1ccccc1OCC(F)(F)F` here?
The Potency was “inactive”.

For `CC[C@@]1([C@@H]2O[C@@H]([C@H]3O[C@@](O)(CO)[C@H](C)C[C@H]3C)C[C@H]2C)CC[C@H]([C@]2(C)CC[C@]3(C[C@H](O)[C@@H](C)[C@@H]([C@@H](C)[C@@H](OC)[C@H](C)C(=O)O)O3)O2)O1`, which Potency is on record?
Its Potency is 288 nM (active).

For `CC(=O)C1=C(O)C=C2Oc3c(C(C)=O)c(O)c(C)c(O)c3C2(C)C1=O` (configuration not stated), which Potency is on record?
Its Potency is 2350 nM (active).

With `N#CC(=C(O)c1ccc(Cl)cc1Cl)c1nc2cc(Cl)ccc2c(=O)[nH]1` as the compound, how does the Potency read?
Its Potency is “inactive”.

With `CC(=O)NCC(=O)N1[C@H]2CC[C@H]1c1cc(Nc3ncc(C(F)(F)F)c(NC4CCC4)n3)ccc12` as the compound, how does the Potency read?
The Potency was 83.3 nM (active).

With `Nc1ccn(C2CO[C@H](CO)O2)c(=O)n1` (some centres not stated) as the compound, how does the Potency read?
Its Potency is “inactive”.

For `NC(=O)c1ncn([C@@H]2O[C@H](CO)[C@@H](O)[C@@H]2O)c1N`, which Potency is on record?
The Potency was “inactive”.

For `Cc1cc(O)c2c(c1)C(=O)c1cccc(O)c1C2=O`, which Potency is on record?
Its Potency is “inactive”.

Which Potency does the source give for `CC(C)Oc1ccc(C(=O)N[C@H](CNC(=O)CN(C)C)Cc2ccc(-c3cn4cccc([C@H](C)O)c4n3)cc2)cc1Cl` here?
Its Potency is 148 nM (active).

Which Potency does the source give for `COC(=O)[C@H](CCCN=C(N)N)NS(=O)(=O)c1ccc(C)cc1` here?
Its Potency is “inactive”.

Which Potency does the source give for `CC(C)c1cc(C(C)C)c(CC(=O)NS(=O)(=O)Oc2c(C(C)C)cccc2C(C)C)c(C(C)C)c1` here?
The Potency was 11800 nM (active).

With `COC[C@H](NC(=O)c1cnc(C)s1)C(=O)N[C@@H](COC)C(=O)N[C@@H](Cc1ccccc1)C(=O)[C@@]1(C)CO1` as the compound, how does the Potency read?
The Potency was 66.2 nM (active).

Which Potency does the source give for `CN1C(C(=O)Nc2ccccn2)=C(O)c2sc(Cl)cc2S1(=O)=O` here?
Its Potency is “inactive”.

Which Potency does the source give for `C[C@@H](Oc1ccc2[nH]nc(C=Cc3cnn(CCO)c3)c2c1)c1c(Cl)cncc1Cl` here?
Its Potency is 418 nM (active).

For `O=C1NC(=O)[C@@H](c2cn3c4c(cccc24)CCC3)[C@H]1c1c[nH]c2ccccc12`, which Potency is on record?
Its Potency is 83.3 nM (active).

Which Potency does the source give for `CCOc1cc2c(c(F)c1OCC)C(=N)N(CC(=O)c1cc(N3CCOCC3)c(OC)c(C(C)(C)C)c1)C2` here?
Its Potency is 23500 nM (active).

With `CC(C)(C)[C@H](NC(=O)c1ccc(N)c(Cl)c1)C(=O)N1CCC[C@@H]1C(=O)N[C@H](C#N)CC(=O)O` as the compound, how does the activity change, negative = cytotoxic read?
Its activity change, negative = cytotoxic is 0.43% [at 4.84 µM].

Source: PubChem BioAssay (NCATS)
